# Bioassay records from PubChem BioAssay.
# NOD2 RIPK2 PPI = blocks binding of human NOD2 to RIPK2 | 360,000 compounds, 0.38% hits | O43353 | CHO BLA complementation NOD2-RIPK2, CCF4 ratio | inhibition, % at 4.98 µM; in the data active = inhibition above about 21%;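 also: 0% = vehicle only and 100% = reference blocker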
# TLR4 MyD88 comp = inhibitors of human TLR4-MyD88 binding | HeLa CL3-4 TLR4/MyD88 BLA complementation, FRET ratio | inhibition, % at 8.4 µM | 200,000 compounds, 0.18% hits; in the data active = inhibition above about 25%;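 also: 0% = vehicle and 100% = reference inhibitor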
# TLR9-MyD88 block = inhibitors of human TLR9-MyD88 binding; CHO BLA complementation TLR9-MyD88, CCF4 FRET ratio; 340,000 compounds, 0.21% hits; AID 504734; inhibition, % at 4.98 µM; Q9NR96+Q99836;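 active = inhibition above the mean over all tested compounds plus 3 SD, cut at about 21% in these data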;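 also: 0% = DMSO only wells and 100% = clavulanate BLA inhibitor control wells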
# ABHD5-PLIN5 inh = inhibitors of human ABHD5-perilipin-5 interaction | Q00G26+Q8WTS1 | Split G. princeps luciferase complementation, luminescence, 4 h | inhibition, % at 4 µM | 360,000 compounds, 0.78% hits;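 active = inhibition above the mean inhibition across every tested compound plus 3 SD, cut at about 22% in these data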;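 also: 0% = DMSO only wells and the 100% control is not disclosed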
# NOD2 RIPK2 conf = NOD2-RIPK2 interaction inhibition confirmed. CHO cells, NOD2-RIPK2 BLA complementation, CCF4 FRET. inhibition, % at 4.98 µM. shares compounds with NOD2 RIPK2 PPI. 1,200 compounds, 70% hits;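 active = mean inhibition across replicates above a set limit taken from the earlier primary screen, cut at about 21% in these data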;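 also: 0% = DMSO-only wells and the high end = clavulanate BLA-blocked wells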
# NOD2 BLA counter = hits BLA reporter in NOD2-RIPK2 inhibitor counterscreen; shares compounds with NOD2 RIPK2 PPI; CHO BLA reporter, CCF4 FRET ratio; inhibition, % at 4.98 µM; 1,200 compounds, 57% hits; AID 624371;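 active = mean inhibition above the low-control mean inhibition plus three low-control SD, cut at about 11% in these data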;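 also: 0% = DMSO only wells and 100% = clavulanate high control wells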
# * = called active by the depositor; nt = no result shown. Only some compounds are listed: those with a hit (about 1.2% of all), similar ones and a draw of the others.
SMILES,NOD2 RIPK2 PPI,TLR4 MyD88 comp,TLR9-MyD88 block,ABHD5-PLIN5 inh,NOD2 RIPK2 conf,NOD2 BLA counter
C=CCNC1=C(Cl)C(=O)N(c2cccc(Cl)c2Cl)C1=O,21.6*,6.5,5.7,-2.0,8.0,8.0
COc1ccc(OC)c2sc(N(CCCN(C)C)C(=O)CCS(=O)(=O)c3ccccc3)nc12,40.9*,nt,15.6,39.5*,53.7*,5.4
Cc1ccccc1NC(=O)C1C2CC/C=C\CCC21 (stereo not drawn),27.1*,-15.4,-4.8,0.8,-0.5,-2.4
Nc1ccc2cc3[nH]c4cc(N)ccc4c3nc2c1,39.3*,nt,10.7,-8.2,73.1*,66.2*
COc1ccc(C(C(=O)NC(C)(C)C)n2c(-c3ccc(C(F)(F)F)cc3)nc3ccccc32)cc1 (stereo not drawn),-21.4,nt,nt,-9.3,nt,nt
O=c1cc(CN2CCOCC2)c2cc(Cl)ccc2o1,-10.0,nt,-8.2,-4.2,nt,nt
CCOc1ccc(/C=C/C(=O)c2cc(Br)ccc(=O)c2O)cc1,-10.1,-4.9,4.4,19.0,nt,nt
CCCCNC(=S)NNc1c(Cl)cc(Cl)cc1Cl,-12.6,-2.3,6.9,-11.6,nt,nt
O=c1c2ccccc2ncn1-c1ccc(Cl)cc1,-11.2,nt,0.6,-4.8,nt,nt
COc1cc2ccc(=O)oc2cc1O,29.6*,nt,-8.7,3.8,20.9,38.5*
CN(C)c1ccc(/C=C/c2cccc[n+]2[O-])cc1,26.4*,nt,nt,0.8,-24.3,8.1
Cc1ccc(N=C(N)N=C(N)N)c(C)c1,2.1,nt,1.4,-10.3,nt,nt
O=C(NCc1ccccc1)C(c1ccccc1)n1c(=O)c(-c2cc3ccccc3[nH]2)nc2ccccc21 (stereo not drawn),47.8*,nt,nt,-9.2,43.9*,64.9*
O=C(C1=NN(c2ccccc2)C2C(=O)N(c3ccccc3)C(=O)C12)c1ccccc1 (stereo not drawn),16.0,21.8,8.6,-6.7,nt,nt
Cc1cccc(C)c1NC(=O)C(c1ccc(C(F)(F)F)cc1)n1c(=O)c(-c2cc3ccccc3[nH]2)nc2ccccc21 (stereo not drawn),47.3*,nt,nt,-12.6,45.0*,69.3*
CCc1nc2ccc(C(=O)N3CCN(C(C)=O)CC3)cn2c1N(CC)C(=O)NCCc1ccccc1,-5.2,nt,nt,4.3,nt,nt
COc1ccc(C(=O)/C=C/C(=O)N(CC(=O)NC2CCCCC2)Cc2cccs2)c(O)c1,74.4*,23.7,18.3,70.2*,85.0*,17.2*
CC(=O)c1sc2nc(-c3cccs3)ccc2c1N,-1.1,5.5,4.7,-10.2,nt,nt
O=C(NCc1ccccc1)C(C1CC1)n1c(=O)c(-c2cc3ccccc3[nH]2)nc2ccccc21 (stereo not drawn),45.2*,nt,nt,-3.1,42.1*,63.9*
CCSc1ccc(-c2cc(NC=O)c3ncc(-c4cccc(C(=O)NCCN(C)C)c4)n3c2)cc1,23.2*,nt,nt,19.1,25.0*,-2.0
Cc1cccc(NC(=O)c2cccc(S(=O)(=O)N(C)C3CCCCC3)c2)n1,21.0*,nt,-4.8,0.3,0.8,-1.9
CC(C)(C)NC(=O)C(c1ccc(-c2ccccc2)cc1)n1c(=O)c(-c2cc3ccccc3[nH]2)nc2ccccc21 (stereo not drawn),40.1*,nt,nt,-4.2,34.2*,63.1*
COc1ccc(C2NCCc3c2[nH]c2ccccc32)cc1CN1CCc2cc(OC)c(OC)cc2C1C (stereo not drawn),-8.6,nt,2.5,15.7,nt,nt
Cc1ccc(NC(=O)c2ccccc2)cc1,3.7,8.7,0.7,5.6,nt,nt
O=C(CN(c1cccc(C(F)(F)F)c1)S(=O)(=O)c1ccc(Cl)c([N+](=O)[O-])c1)NCc1ccc(F)cc1,23.3*,6.8,5.9,14.9,28.9*,-1.5
